# Reference: ChEMBL document CHEMBL3988442, “University of Dundee, Small-Polar-MMV Screening Library” (2021)
# Hit rate of the full screen: of about 85,000 compounds, about 440 (0.52%) showed an effect of 50% or more. Only a selection was taken, and strong results are over-represented in it overall.
# Assay: In vitro enzyme assay to detect hydrolysis of chlorophenol red-beta-D-[…] directly proportional to the number of Toxoplasma stably expressing beta-galactosidase
# Assay type: functional, organism-based, Toxoplasma gondii
# Set-up: scale not given: in the data most compounds retested in dose-response had high values
Structure (SMILES),Percent Effect (50 µM) [%],Percent Effect (10 µM) [%]
Cc1cccc(OCC(=O)NCC2CCNCC2)c1,-0.8091,–
Cn1cc([C@@H]2OCCC[C@H]2CN)cn1,1.285,–
Cc1c(C(=O)N2CCC(C(O)c3ccc(Cl)cc3)CC2)cnn1C (stereo not drawn),–,-2.382
CC(=O)Nc1ccc(CN2CCCOC(C)C2)cc1 (stereo not drawn),52.96,–
CCN(CC)CCOC1CCNCC1,-2.471,–
COc1ccccc1CC1CCCN(C(=O)c2cc[nH]n2)C1 (stereo not drawn),–,4.307
N#Cc1ccc(C2NC(=O)c3cccnc3N2)cc1 (stereo not drawn),98.73,–
Cc1cc(F)ccc1S(=O)(=O)N1C[C@H](C2CC2)[C@@H](N)C1,8.476,–
COC(=O)c1ccc2c(c1)N(C)C(=O)CO2,-4.49,–
CN1CCCC1CCSCC(=O)Nc1ccccn1 (stereo not drawn),5.261,–
Clc1ccccc1C1(c2ccnc(CC3CC3)n2)CCNCC1,–,35.91
CCN(CC(C)C#N)C(=O)c1ccc(Br)o1 (stereo not drawn),96.74,–
Cc1cccc(NCC2CCN(CCC(N)=O)C2)n1 (stereo not drawn),2.724,–
c1cc(-c2cnccn2)cc(-c2ccn(CCCN3CCCCC3)n2)c1,–,-3.188
Cc1cccc(OCCN2CCN(Cc3noc(C)n3)CC2)c1,–,-13.55
c1cncc(C2=NOC3(CCN(Cc4c[nH]c5ccccc45)CC3)C2)c1,–,26.44
CCc1cc(=O)[nH]c(-c2ccc(NCCc3ccc(O)cc3)nc2)n1,–,56.82

Structure (SMILES),Percent Effect (50 µM) [%],Percent Effect (10 µM) [%]
N#CCC1COc2ccccc2O1 (stereo not drawn),-13.18,–
CC1(C)CN(c2ccnc3ccccc23)CC[S+]1[O-] (stereo not drawn),6.751,–
CCC(=O)N1CCN(c2nc(C)nc3c(C)nn(C)c23)CC1,–,56.36
Cc1cccnc1[C@]1(O)CC[C@H]2CN(Cc3cccc(Cl)c3Cl)C[C@H]21.O=C(O)CC(O)(CC(=O)O)C(=O)O,–,10.13
Clc1ccccc1C1(c2ccnc(-c3ccncc3)n2)CCNCC1,–,16.95
CCNC(=O)N1CCC(NC(=O)c2ccc(C)o2)CC1,-1.852,–
NC(=O)CN1CCCN(C(=O)c2ccc(Br)o2)CC1,-5.913,–
COCc1nn(CC(=O)c2cc(F)ccc2F)c(=O)o1,53.45,–
CCN1C(=O)C[C@H](CN)[C@H]1c1ccncc1,4.591,–
C=C(C)CNc1nc2nonc2nc1NCCOC,14.38,–
COc1ccc(C(=O)NCCCOC(C)c2ccccc2)c(OC)c1 (stereo not drawn),–,61.13
CN1CCCN(C(=O)c2ccc(C#N)cc2)CC1,-7.834,–
CCOc1ncccc1C(=O)NCC1CCCN1CC (stereo not drawn),-0.459,–
Cc1ccc(F)cc1C(=O)N[C@@H]1CCNC[C@H]1O,19.16,–
CC(C)c1ccn(C)n1,1.261,–
CSCCC(=O)NC(C1CCNCC1)[C@H]1C[C@H](O)C1 (stereo partly drawn),2.303,–
